The source of these data is the supplement of paper PMC9262897, “Low-cost anti-mycobacterial drug discovery using engineered E. coli” (Nature Communications, 2022).

Holding throughout (assay): growth (OD600 after 10 h); higher = more growth (less inhibition)
Test [1] deals with E. coli TESEC Alr+ wild-type control. Particulars: compound 0.1 mM; raw OD600 reference: median of DMSO wells 0.241, cell-free background 0.041. The procedure:
(§1)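 TESEC Mtb Alr E. coli, or the Alr+ wild-type control, in 384-well plates with Prestwick library compounds at 0.1 mM and 1% DMSO, across arabinose induction levels of 1E3 to 1E7 nM. Growth is read as OD600 after 10 h at 37 °C in triplicate biological replicates.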

In test [2] the test system is E. coli TESEC Mtb Asd. As to conditions: compound 0.1 mM. The procedure:
(§2)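 TESEC E. coli strains in which the native enzyme is deleted and replaced by arabinose-inducible Mtb Asd, DapB, CysH or TrpD, each grown in its selective medium. Strains were screened against the Prestwick library at 0.1 mM and 1% DMSO in 384-well format at low and high arabinose induction. Growth is read as OD600 after 10 h in triplicate.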

Test [3] deals with E. coli TESEC Mtb DapB. Particulars: compound 0.1 mM. The procedure: as §2
Test [4] concerns E. coli TESEC Mtb Alr. Particulars: compound 0.1 mM. How it is done:
(§3)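 TESEC Mtb Alr E. coli (ΔaraC ΔtolC ΔentC Δalr ΔdadX, arabinose-inducible Mtb Alr) or the Alr+ wild-type control strain, grown in defined M9-fructose medium without D-alanine in 96-well plates with Prestwick library compounds at 0.1 mM and 1% DMSO. Low Alr induction is 0.1 µM arabinose and high induction is 10 mM arabinose.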

Test [5] relates to E. coli TESEC Mtb Alr. As to conditions: compound 0.1 mM. How it is done: as §1
This is another data set of the same source.

Test [6] has as its system E. coli TESEC Alr+ wild-type control. As to conditions: compound 0.1 mM; raw OD600 reference: median of DMSO wells 0.49, cell-free background 0.052. How it is done: as §3
Where [7] appears, read: arabinose induction (level): High, raw OD600 reference: median of DMSO wells 0.331, cell-free background 0.041.
Where [8] appears, read: arabinose induction (level): Low, raw OD600 reference: median of DMSO wells 0.417, cell-free background 0.041.
The mark [9] stands for this setting: arabinose induction (level): High, raw OD600 reference: median of DMSO wells […], cell-free background 0.041.
[10] abbreviates: arabinose induction (level): Low, raw OD600 reference: median of DMSO wells 0.227, cell-free background 0.041.
The mark [11] stands for this setting: arabinose 100 nM, raw OD600 reference: median of DMSO wells 0.413, cell-free background 0.052.
Where [12] appears, read: arabinose 10000000 nM, raw OD600 reference: median of DMSO wells […], cell-free background 0.052.
The mark [13] stands for this setting: arabinose 1000 nM, raw OD600 reference: median of DMSO wells 0.294, cell-free background 0.041.
[14] abbreviates: arabinose 10000 nM, raw OD600 reference: median of DMSO wells 0.264, cell-free background 0.041.
Where [15] appears, read: arabinose 100000 nM, raw OD600 reference: median of DMSO wells 0.201, cell-free background 0.041.
[16] abbreviates: arabinose 1000000 nM, raw OD600 reference: median of DMSO wells 0.193, cell-free background 0.041.
Setting [17] is: arabinose 10000000 nM, raw OD600 reference: median of DMSO wells 0.146, cell-free background 0.041.

The structures appear in SMILES notation. Where a name gives a salt, the structure may show the parent alone. ± gives the standard deviation of the averaged measurements.

On to `C[N+]1(C)[C@@H]2CC[C@H]1C[C@@H](OC(=O)C(CO)c1ccccc1)C2` (some centres undefined) [Methylatropine nitrate], for which the growth in test [1] amounted to 0.232 ± 0.013; in test [2] (setting [7]) it was 0.286 ± 0.02; in test [2] (setting [8]), 0.438 ± 0.022; in test [3] (setting [9]), 0.199 ± 0.028; in test [3] (setting [10]), 0.229 ± 0.0072; in test [4] (setting [11]), 0.391 ± 0.011. In test [4] (setting [12]), this compound showed a growth of 0.355 ± 0.012.
Consider `O=C(CCCN1CCC(n2c(=O)[nH]c3ccccc32)CC1)c1ccc(F)cc1` [Benperidol], for which the growth in test [1] amounted to 0.181 ± 0.0021; in test [2] (setting [7]), 0.357 ± 0.062; in test [2] (setting [8]), 0.434 ± 0.086; in test [3] (setting [9]), 0.187 ± 0.026; in test [3] (setting [10]), 0.21 ± 0.0039; in test [4] (setting [11]), 0.411 ± 0.016. This compound registered a growth in test [4] (setting [12]) of 0.26 ± 0.02.
Take `CC(C)N(CCC(C(N)=O)(c1ccccc1)c1ccccn1)C(C)C` (centres undefined) [Disopyramide]: the growth in test [1] is 0.2355 ± 0.0022; in test [5] (setting [13]), 0.285 ± 0.018; in test [5] (setting [14]), 0.25 ± 0.0026; in test [5] (setting [15]), 0.195 ± 0.0071; in test [5] (setting [16]), 0.171 ± 0.0034; in test [5] (setting [17]), 0.14 ± 0.0064. Further, the growth in test [2] (setting [7]) came out at 0.313 ± 0.084; in test [2] (setting [8]), 0.408 ± 0.057; in test [4] (setting [11]) it was 0.41 ± 0.0056; in test [4] (setting [12]) it was 0.351 ± 0.007.
As to `C[C@]12CC[C@H](O)C[C@H]1CC[C@@H]1[C@@H]2CC[C@]2(C)[C@@H](C3=CC(=O)OC3)CC[C@]12O` [Digitoxigenin], the growth was determined as 0.147 ± 0.0028 in test [1]; 0.154 ± 0.0042 in test [2] (setting [7]); 0.289 ± 0.096 in test [2] (setting [8]); 0.165 ± 0.0087 in test [3] (setting [9]); 0.171 ± 0.003 in test [3] (setting [10]); 0.439 ± 0.016 in test [6]. The growth in test [4] (setting [11]) turned out to be 0.41 ± 0.0093; in test [4] (setting [12]), 0.227 ± 0.01.
On to `CN1C[C@H](C(=O)N[C@]2(C)O[C@@]3(O)[C@@H]4CCCN4C(=O)[C@H](Cc4ccccc4)N3C2=O)C[C@@H]2c3cccc4[nH]cc(c34)C[C@H]21` [Dihydroergotamine tartrate], for which the growth in test [1] is 0.0782 ± 0.0015; in test [5] (setting [13]), 0.0712 ± 0.0052; in test [5] (setting [14]), 0.0692 ± 0.001; in test [5] (setting [15]), 0.0715 ± 0.0021; in test [5] (setting [16]), 0.0579 ± 0.0025; in test [5] (setting [17]), 0.082 ± 0.0022. Besides, the growth came to 0.116 ± 0.013 in test [2] (setting [7]), 0.123 ± 0.0052 in test [2] (setting [8]), 0.282 ± 0.043 in test [4] (setting [11]) and 0.0688 ± 0.0007 in test [4] (setting [12]).
Consider `CC(=O)[C@H]1CC[C@H]2[C@@H]3CC[C@H]4C[C@H](O)CC[C@]4(C)[C@H]3C(=O)C[C@]12C` [Alfaxalone], for which the growth came out at 0.1302 ± 0.0013 in test [1]; 0.161 ± 0.045 in test [2] (setting [7]); 0.275 ± 0.038 in test [2] (setting [8]); 0.155 ± 0.031 in test [3] (setting [9]); 0.203 ± 0.028 in test [3] (setting [10]); 0.3696 ± 0.00096 in test [4] (setting [11]). This compound also showed a growth in test [4] (setting [12]) of 0.192 ± 0.015.
